A selection: hits, their analogues and other compounds. The true share with any hit is near 1%.
Sa RN4220 lethal – S. aureus RN4220 growth inhibition. OD600, 16 h. inhibition, % (no concentration beside the values). 0.33% of 330,000 active; in the data active means inhibition above about 85%;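 further: plate controls were untreated cells for no effect and reference antibiotic for full effect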
PriA SSB inh – K. pneumoniae PriA-SSBct interaction inhibition. AlphaScreen SSBct-PriA binding, biotinylated peptide. inhibition, % at 33 µM. 0.6% of 430,000 active; in the data active means inhibition mostly above about 37%, no sharp cut-off; inactive means mostly below about 20%;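 further: plate controls were negative control peptide for no effect and reference peptide for full effect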
ugtP null kill – kills S. aureus RN4220 lacking UgtP | S. aureus RN4220 ugtP deletion, OD600 growth, 16 h | 0.54% of 330,000 active | growth inhibition, % (concentration not given with the values); in the data active means growth inhibition above about 68%;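 further: plate controls were untreated wells for no effect and antibiotic for full effect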
Numbers without * were called inactive; i = inactive; . = not tested or not shown; ! = not active in a repeat.

SMILES	Sa RN4220 lethal	PriA SSB inh	ugtP null kill
CCc1ccccc1NC(=O)CSc1nnc(-c2ccccn2)n1Cc1ccco1	.	54*	.
CCOc1ccc(CCNC(=O)c2ccc(CS(=O)Cc3cccc(Cl)c3)o2)cc1 (stereo not drawn)	-6	-5	96*
Cc1ccc(NC(=O)Nc2c(C)nc3sccn3c2=O)cc1	.	2	.
COc1ccc2c(C(F)(F)F)cc(SCc3cn4cc(C)ccc4n3)nc2c1	.	-14	.
CCN(CC)c1ccc(C=NNc2nc3ccccc3[nH]2)c(O)c1	33	92	27
O=C(NCCn1nc(-c2ccccn2)c2c1CCCC2)c1ccccc1C(F)(F)F	.	-19	.
Cc1c([N+](=O)[O-])cc(S(=O)(=O)NCCOc2cccc(C(F)(F)F)c2)cc1[N+](=O)[O-]	.	39*	.
N#Cc1nc(-c2ccc(F)cc2)oc1N1CCCC1	0	-6	2
O=C(Cc1noc2ccccc12)Nc1cc(-n2cncn2)ncn1	.	-4	.
NNc1nc2ccccc2[nH]c1=O	.	38*	.
O=C(O)CCC(=NNc1ccccc1[N+](=O)[O-])c1cccs1	29	42*	6
COc1ccccc1CNC(=O)Cn1cnc2c(-c3ccccc3)csc2c1=O	.	-15	.
CC(=O)N1CCc2c(sc(NC(=O)Cc3ccccc3)c2C(N)=O)C1	0	115*	8
Cc1ccc(-c2c[n+](CC(=O)OCc3ccccc3)c3n2CCC3)cc1	4	-14	8
Nn1c(Cc2cccc3ccccc23)nnc1SCC(=O)NCC1CCCO1 (stereo not drawn)	-1	52*	0
COc1ccc(-c2nnc3ccc(OCCNC(=O)NC4CCCCC4)nn23)cc1OC	.	11	.
Cc1ccc(CNC(=O)c2csc(Nc3ccc(S(C)(=O)=O)cc3)n2)cc1	.	-18	.
CCCN1CCCc2cc(CCNC(=O)C(=O)NCC)ccc21	.	24	.
Cc1cc(C)c2nc(N3CCN(C(=O)c4ccc(S(=O)(=O)N5CCCC5)cc4)CC3)sc2c1	.	-12	.
COCCCN1C(=O)C(=O)C(=C(O)c2ccc(OC(C)C)cc2)C1c1ccncc1 (stereo not drawn)	.	-1	.
Cc1ccc(S(=O)(=O)Nc2cccc(C(=O)Nc3nnc(-c4ccco4)o3)c2)cc1	.	0	.
CC1(C)COc2ccc(NS(=O)(=O)Cc3ccccc3)cc2NC1=O	.	-18	.
O=C(Oc1coc(CSc2ncccn2)cc1=O)c1ccc(Cl)c([N+](=O)[O-])c1	.	-4	.
CC(CCc1oc2ccccc2c1-c1ccc(C)o1)=NO	-1	7	12
Cc1csc(C(=O)N2CC(n3ccnn3)C2)c1	.	5	.
SMILES	Sa RN4220 lethal	PriA SSB inh	ugtP null kill
CCOC(=O)C1CCN(Cc2cc(Cl)c3cccnc3c2O)CC1	.	96	.
O=C(Nc1ccccc1N1CCCCC1)c1cc(S(=O)(=O)N2CCOCC2)ccc1F	13	47*	9
Cc1nnc2sc(SCC(=O)c3ccccc3)nn2c1=O	.	-18	.
COc1ccccc1C(=O)Nc1ccc(Cn2cnc(C(=O)Nc3cccc(Cl)c3C)c2)cc1	.	-17	.
O=C(Cc1ccc(NC(=O)c2ccc(OC(F)(F)F)cc2)cc1)NCc1cccs1	.	-19	.
Cc1cc(C)n(-c2ccc(CCC(=O)N3CCC(C#N)(c4ccccc4)CC3)cc2)n1	.	-13	.
CCOc1ccccc1/C=N/Nc1ccc(S(=O)(=O)Nc2ccccc2OC)cc1[N+](=O)[O-]	.	i	.
CCN1/C(=C/C=C/c2oc3ccc(-c4ccccc4)cc3[n+]2CC)Oc2ccc(-c3ccccc3)cc21	97*	0	100*
O=S(=O)(NCCOc1ccc2c(c1)OCO2)c1cccc(Cl)c1	.	-17	.
C=C1c2cccc(O)c2C(=O)C2C(=O)[C@]3(O)C(=O)C(C(N)=O)C(=O)[C@@H](N(C)C)[C@@H]3[C@@H](O)[C@H]12 (stereo partly drawn)	.	11	.
CC(=NN=C(N)SC1CC(=O)N(c2cccc(Cl)c2)C1=O)c1cccs1 (stereo not drawn)	65	17	9
CN(c1ccccc1)S(=O)(=O)c1ccc(C(O)=C(C#N)c2nc3ccccc3s2)cc1	.	-8	.
Clc1ccc2c(c1)Nc1ccccc1CC2	6	-25	89*
CC1(C)S[C@@H]2[C@H](NC(=O)[C@H](N)c3ccccc3)C(=O)N2[C@H]1C(=O)OC1OC(=O)c2ccccc21 (stereo partly drawn)	.	-7	.
CC(C)COc1ccc(C(=NO)c2ccccc2)cc1	22	-7	86*
CC(C)Cc1nc(N2CCNCC2)c(C#N)c2c1CCC2	0	-3	0
O=[N+]([O-])c1nn(-c2cccc(Cl)c2)n(O)c1=NC1CCCCC1	.	90*	.
CCOC(=O)C1C(c2ccc(C)o2)NC(=O)NC1(O)C(F)(F)F (stereo not drawn)	5	43*!	2
Cc1ccc(C(=O)c2c(C)oc3c2C(=O)C(=O)c2ccccc2-3)cc1	109*	14	93*
CC(C)C(=O)N1CCN(c2ccc([N+](=O)[O-])c(NC(C)c3ccccc3)c2)CC1 (stereo not drawn)	-9	49*	-20
COc1ccc(C=CC(=O)c2ccc([N+](=O)[O-])o2)cc1	18	.	93*
COc1ccc([C@@H]2CCCN2CCNC(C)=O)cc1	.	-1	.
CCOC(=O)N1CCN(C(=O)CSc2nc(N)c(NC(=O)c3ccco3)c(=O)[nH]2)CC1	.	-3	.
Cc1ccc(NC(=S)NN=Cc2c(C)[nH]c3ccccc23)cc1	92*	6	88*
O=C(Nc1nc(-c2ccc(F)cc2)cs1)c1ccncc1	.	1	.
CN(C)c1ccc(-c2nn3c(-c4cccnc4)nnc3s2)cc1	6	-1	-1
